High-throughput results as filed in PubChem BioAssay.
Sfp inh – qHTS Assay for Inhibitors of Bacillus subtilis Sfp phosphopantetheinyl transferase (PPTase); Biochemical Sfp PPTase activity, qHTS; Potency, µM, actives largely listed as inhibitors; 310,000 tested, 3.5% active;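 further: the enzyme is Sfp with the accession as filed and its product quenches rhodamine fluorescence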
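Buffer: 50 mM Hepes-Na pH 7.6, 10 mM MgCl2, 0.01% Nonidet P-40, 0.01% BSA. Enzyme 15 nM, pre-exposed to compound 15 min; substrates then added and fluorescence change tracked over 30 min.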
VP16 counter – VP16 counterscreen qHTS for inhibitors of ROR gamma transcriptional activity | 310,000 tested, 3.5% active | AID 2546, 2010 | Potency, µM (titrated, usually from 53.6 µM), hits mostly inhibitors | Drosophila S2 Gal4-VP16 UAS-luciferase, luminescence, 20 h;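 further: Gal4-VP16 expression switched on by copper sulfate through the metallothionein promoter; nearly all actives have a fitted effect of over 50% in size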
RORgamma inh – qHTS for inhibitors of ROR gamma transcriptional activity; 310,000 tested, 5.4% active; AID 2551, 2010; Nuclear receptor ROR-gamma (Mus musculus), P51450; Potency, µM (series often up to 53.6 µM), actives largely listed as inhibitors; Drosophila S2 Gal4-RORgamma UAS-luciferase reporter, 20 h; further: nearly all actives have a fitted effect of over 60% in size
Target sequence (P51450 whole entry, looked up, the tested form may be a part): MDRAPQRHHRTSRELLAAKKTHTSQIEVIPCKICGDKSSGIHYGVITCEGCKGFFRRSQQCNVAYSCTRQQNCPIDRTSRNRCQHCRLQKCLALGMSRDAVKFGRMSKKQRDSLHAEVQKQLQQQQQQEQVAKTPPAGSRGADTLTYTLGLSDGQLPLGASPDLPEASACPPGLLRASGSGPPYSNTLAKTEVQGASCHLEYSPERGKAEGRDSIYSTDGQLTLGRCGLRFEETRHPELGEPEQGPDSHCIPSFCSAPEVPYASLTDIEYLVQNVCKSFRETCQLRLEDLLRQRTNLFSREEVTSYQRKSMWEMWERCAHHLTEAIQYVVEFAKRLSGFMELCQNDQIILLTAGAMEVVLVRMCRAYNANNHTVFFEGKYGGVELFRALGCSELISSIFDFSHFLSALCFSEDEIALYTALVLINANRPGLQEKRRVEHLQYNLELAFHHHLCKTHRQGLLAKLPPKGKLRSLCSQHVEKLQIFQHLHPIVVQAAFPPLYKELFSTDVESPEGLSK
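In this cell-based reporter format, copper sulfate (700 uM final) drives Gal4–ROR gamma fusion expression from a metallothionein promoter in Drosophila Schneider cells; compounds preincubated 1 hr, reporter read after 20 hr at ambient temperature.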
ClpP mod – qHTS Assay for Activators of ClpP | 340,000 tested, 1.9% active | purified B. subtilis ClpP, FRET peptide cleavage, 20 min | Potency, µM (highest dose often 57.5 µM) | ATP-dependent Clp protease proteolytic subunit (Bacillus subtilis (strain 168)), P80244; active means well fitted falling curve with a large enough effect; inconclusive means small, poorly fitted or top-dose-only effect; inactive means no such curve, though single readings can be large or run the other way; further: the source files actives as falling curves though it sought activators and does not explain the sign; nearly all actives have a fitted effect of over 65% in size
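FRET quenching reversal measured ClpP activation: 10 microg/mL B. subtilis ClpP at pH 8 with the FRET-FV decapeptide, read at 430 nm after 320 nm excitation. The 20-min minus 0-min signal was scaled between DMSO/no-enzyme wells and ADEP (5.8 microM final).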
PINK1 expr mod – A Quantitative High throughput Screen to Identify Chemical Modulators of PINK1 Expression. PINK1 immunofluorescence, high-content cytometry, 24 h. Potency, µM (titrated, usually from 76.6 µM), usual class: activators. 410,000 tested, 0.2% active. AID 624263, 2012; active means well fitted activation curve with a large enough effect; inconclusive means small, poorly fitted or top-dose-only effect; cell line not stated here; further: nearly all actives have a fitted effect of over 65% in size
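Readout is PINK1 immunofluorescence, quantified alongside mitochondrial, cell and nuclear markers by laser-scanning microplate cytometry. Cells from a stable line were exposed to compound titrations (5 concentrations) for 24 hours, with CCCP controls.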
Epigenetic derep – Quantitative High-Throughput Screen for Regulators of Epigenetic Control; murine LDR cells, GFP reporter derepression, 30 h; 280,000 tested, 0.2% active; Potency, µM (series often up to 53.9 µM), most hits filed as activators; further: nearly all actives have a fitted effect of over 60% in size
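Derepression of a silenced CMV-GFP reporter in murine LDR cells is scored by enumerating GFP-positive cells with a laser-scanning microplate cytometer after 30 hours of treatment at 37 C.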
Each line names hits and unclear results; the compound was inactive in the other large screens. Compounds with a hit are over-represented: about 8.1% of the library has one in this group of screens. Unless noted, the call rests on the fitted dose curve; in most records, active means well fitted curve in the direction sought with a large enough effect; inconclusive means small, poorly fitted or top-dose-only effect, or another doubt; inactive means no such curve, though single readings can be large; an effect the other way counts as inactive or inconclusive.

Oc1ccccc1-c1nc(NCc2ccco2)c2ccccc2n1	Sfp inh inconclusive, Epigenetic derep inconclusive
COC(=O)c1cnn(-c2ccc(F)cc2F)c1/C=N/NC(=S)NC(C)(C)C	VP16 counter inconclusive, RORgamma inh 1.3µM
C/C(=N\NC(=O)c1ccc2c(c1)OCCO2)c1ccccc1	VP16 counter 7.9µM, RORgamma inh 5.6µM (no result: ClpP mod)
CC(C)C(=O)Nc1sc2c(c1C#N)CCCCC2	Sfp inh 32µM, RORgamma inh inconclusive
COc1ccc(NC(=O)c2nc[nH]c2C(=O)N2CCN(c3ccccc3)CC2)cc1	VP16 counter 11µM, RORgamma inh 5.6µM
O=S(=O)(Nc1ccc(F)c(Cl)c1)c1ccc(Br)s1	none (no result: Sfp inh, VP16 counter, RORgamma inh)
Fc1ccc(C2CC(c3ccco3)=NN2c2ccccc2)cc1 (stereo not drawn)	none
CCOc1ccccc1NC(=O)CCc1c(C)nc2c3cccnc3nn2c1C	ClpP mod 28µM (no result: Sfp inh, VP16 counter, RORgamma inh)
Cn1c(=O)c(C(=O)NNC(=O)c2cccc(Cl)c2)c(O)c2ccccc21	VP16 counter 17.8µM, RORgamma inh 14.1µM, PINK1 expr mod inconclusive (no result: ClpP mod, Epigenetic derep)
COC(=O)N1CCCc2cc(S(=O)(=O)N3CCN(c4ccccc4)CC3)ccc21	none (no result: Sfp inh, VP16 counter, RORgamma inh)
CCc1ccc(CNC(=O)c2ccc(NC(=O)N3CC(C)Sc4ccccc43)cc2)cc1 (stereo not drawn)	none (no result: Sfp inh, VP16 counter, RORgamma inh)
Cc1c(-c2c(C#N)c(N)nc3c2CCCCCC3)cnn1C	ClpP mod 13µM
O=C(O)c1nn(-c2ccccc2)nc1-c1nn(-c2ccccc2)nc1C(=O)O	VP16 counter inconclusive, ClpP mod 25µM
COc1ccc(C2Oc3ccccc3N2C(C)=O)cc1 (stereo not drawn)	none
Cc1ccccc1C1(CC(=O)N2CCCCC2c2cccnc2)CC(=O)N(C2CCCC2)C1=O (stereo not drawn)	none (no result: Sfp inh, VP16 counter, RORgamma inh, ClpP mod, Epigenetic derep)
Cc1cccc(C)c1NC(=S)N(CCN1CCCCCC1)Cc1ccco1	RORgamma inh 13µM (no result: ClpP mod)
COc1ccc(-c2ccc(OC)c(C3C4C=CCC(C)C4C(=O)N3Cc3ccccc3)c2)cc1OC (stereo not drawn)	none (no result: ClpP mod, PINK1 expr mod, Epigenetic derep)
CN(C)CCCNC(=O)/C=C/c1ccc2c(c1)OCO2	ClpP mod 16µM
O=C(NCCCN1CCOCC1)c1cc(S(=O)(=O)N2CCN(c3ccccc3)CC2)ccc1Cl	none (no result: Sfp inh, VP16 counter, RORgamma inh, ClpP mod, Epigenetic derep)
CCSc1nc(N2CCOCC2)c2c(c1C#N)CCCC2	none
O=C(Cc1ccccc1)NC(=S)Nc1cccc(C(F)(F)F)c1	VP16 counter 13µM, RORgamma inh 7.1µM
COc1ccccc1/C=C1\SC(=S)N(CCC(=O)NCCCn2ccnc2)C1=O	RORgamma inh 15.8µM (no result: Epigenetic derep)
COc1ccc(CNC(=O)C(C)N2Cc3ccccc3C2=O)cc1 (stereo not drawn)	none (no result: Sfp inh, VP16 counter, RORgamma inh)
COc1ccccc1CN(Cc1cc2c(C)ccc(C)c2[nH]c1=O)Cc1nnnn1Cc1ccco1	Sfp inh 20µM (no result: VP16 counter)
NS(=O)(=O)c1ccc(NC(=S)N2CCN(c3ccccc3)CC2)cc1	none
CCN1CCc2c(sc(NC(=S)NC(=O)c3ccco3)c2C(N)=O)C1	Sfp inh 22µM (no result: ClpP mod)
C[C@H]1Cc2c(-c3ccccc3)nc3c(c2CO1)CN(C(=O)NCCc1c[nH]c2ccccc12)CC3	none (no result: VP16 counter, RORgamma inh, ClpP mod, PINK1 expr mod, Epigenetic derep)
COc1cccc(C(=O)N2CCC(N3CCN(Cc4ccc(F)cc4)C(=O)C3=O)CC2)c1	none (no result: Sfp inh, VP16 counter, RORgamma inh)
CCOC(=O)c1cccc(NC(=O)c2cc(S(=O)(=O)N3CCCC3)cn2C)c1	none (no result: Sfp inh, VP16 counter, RORgamma inh)
Cn1cccc1/C=N/NC(=O)Cc1ccccc1	none (no result: ClpP mod)
COc1ccc(N(C)C(=O)c2cn(C3CCCCC3)c(=O)c3c2c2ccccc2n3C)cc1	none (no result: Sfp inh, VP16 counter, RORgamma inh)
Cc1ccc(/C=C/c2nc3ccccc3[nH]2)o1	Sfp inh 5µM, RORgamma inh 11µM, Epigenetic derep inconclusive (no result: ClpP mod)
COc1ccc(C2Nc3ccccc3C(=O)N2c2ccccc2)cc1CSc1ccccn1 (stereo not drawn)	ClpP mod 32µM
Brc1cccc(-c2nnn3c2nc(N2CCCCC2)c2ccccc23)c1	none (no result: Sfp inh, VP16 counter, RORgamma inh)
COCCn1c(=O)[nH]c2cc(C(=O)OC)ccc2c1=O	ClpP mod 28µM
CCCc1cc(-c2n[nH]c(=S)n2CC)cs1	VP16 counter 11.2µM, RORgamma inh 7.08µM (no result: ClpP mod)
COc1ccc2[nH]c3c(Cl)ncnc3c2c1	RORgamma inh inconclusive
